CYP2C19 activ – human CYP2C19 activators, primary screen, biochemical, luminescence | Cytochrome P450 2C19 (Homo sapiens), P33261 | recombinant CYP2C19, luciferin-H EGE luminescence; active compounds read high; 0 = fully inhibited enzyme, 1 = untreated enzyme | activation factor at 5 µM | 96,000 tested, under 10 active | AID 1025, 2008;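 active = activation factor of at least 2 at 5 µM in the primary screen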;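 note: 0 = wells with 2.5 mM tranylcypromine and 1 = vehicle-only wells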
CYP2C19 inhib – blockers of cytochrome P450 2C19 activity – biochemical, luminescence, ADME assay, primary screen. 96,000 tested, 21% active. CYP2C19 Supersomes, luciferin-H EGE luminescence, 30 min. inhibition, % at 5 µM. P33261;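 active = CYP2C19 inhibition above a set limit at 5 µM in the primary screen, cut at about 50% in these data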;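 note: plate controls were negative control wells for no effect and 2.5 mM tranylcypromine positive control for full effect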
sEH inhibitor – soluble epoxide hydrolase inhibitors, primary screen, biochemical, human sEH; recombinant human sEH enzymatic activity assay; inhibition, % at 2 µM; 91,000 tested, 0.34% active; AID 707, 2007; in the data active = inhibition above about 80%
CYP2C9 inhib – blockers of cytochrome P450 2C9 activity – biochemical, luminescence, ADME assay, primary screen. P11712. CYP2C9 Supersomes, luciferin-H conversion. inhibition, % at 5 µM. 96,000 tested, 20% active. AID 777, 2007;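 active = blocking of liver enzyme CYP2C9 beyond about 50% at 5 µM, limit read from the data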
Target sequence (P11712 whole entry, looked up): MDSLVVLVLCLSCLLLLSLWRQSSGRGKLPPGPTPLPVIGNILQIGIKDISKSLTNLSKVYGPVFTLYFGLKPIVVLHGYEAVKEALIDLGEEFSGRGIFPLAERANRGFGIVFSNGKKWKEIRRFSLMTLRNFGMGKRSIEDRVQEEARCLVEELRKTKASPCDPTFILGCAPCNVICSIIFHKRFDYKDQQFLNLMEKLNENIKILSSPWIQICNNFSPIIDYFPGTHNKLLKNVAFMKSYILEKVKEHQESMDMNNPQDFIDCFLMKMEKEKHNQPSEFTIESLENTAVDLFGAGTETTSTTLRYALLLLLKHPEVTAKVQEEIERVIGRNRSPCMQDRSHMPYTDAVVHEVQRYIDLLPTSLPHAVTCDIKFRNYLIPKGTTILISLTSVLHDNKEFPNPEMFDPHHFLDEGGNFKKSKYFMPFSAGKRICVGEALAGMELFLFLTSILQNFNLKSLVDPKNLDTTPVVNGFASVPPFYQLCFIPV
CYP2C9 act – human CYP2C9 activators, primary screen, biochemical, luminescence; Cytochrome P450 2C9 (Homo sapiens), P11712; recombinant CYP2C9, luciferin-H conversion; active compounds read high; factor 1 = untreated enzyme, 0 = blocked; activation factor at 5 µM; 96,000 tested, 1.4% active;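 active = activation factor of 2 or more for CYP2C9 at a 5 µM dose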;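 note: 0 = sulfaphenazole-blocked wells and 1 = vehicle-only wells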
sEH act – soluble epoxide hydrolase activators, primary screen, biochemical, human sEH. purified human sEH enzymatic activity, activator screen. AID 717, 2007. 91,000 tested, 0.04% active. activation, % at 2 µM; in the data active = activation above about 37%
Starred values were filed as active, the others as inactive. In the library only some 27% were active in any assay of this set; here they are far more common.

Results for CN(CC1CCCO1)S(=O)(=O)c1ccc(C(=O)Nc2nc3cc4c(cc3s2)OCO4)cc1 (stereo not drawn) ?
sEH inhibitor: -18; sEH act: 17

What do the screens show for `O=C(c1cccc2ccccc12)n1nnc2ccccc21`?
sEH inhibitor: 2; sEH act: -2

Results for CSc1ccc(S(=O)(=O)NCCSc2ccccn2)cc1 ?
sEH inhibitor: -1; sEH act: 2

How did COc1cccc(-c2nnc(SCc3nc4ccccc4[nH]3)n2N)c1 do in these assays?
CYP2C19 activ: 0.8; CYP2C19 inhib: 22; sEH inhibitor: -11; CYP2C9 inhib: -13; CYP2C9 act: 1.1; sEH act: 13

Results for COc1cc(N=c2ssnc2Cl)c(OC)cc1Cl ?
CYP2C19 activ: 1; CYP2C19 inhib: -5; sEH inhibitor: 2; CYP2C9 inhib: 78*; CYP2C9 act: 0.2; sEH act: -3

What do the screens show for `O=C1CCc2cc(S(=O)(=O)N3CCCC3C(=O)N3CCN(c4ccccc4)CC3)ccc2N1` (stereo not drawn)?
CYP2C19 activ: 1.1; CYP2C19 inhib: -7; sEH inhibitor: -12; CYP2C9 inhib: 59*; CYP2C9 act: 0.4; sEH act: 9

How did O=C(NC1CC2CCCC(C1)N2CC(=O)N1CCCc2ccccc21)C1CCCCC1 (stereo not drawn) do in these assays?
sEH inhibitor: -2; sEH act: 0

How did Cc1ccc(CSCC(=O)N2CCOCC2)cc1 do in these assays?
CYP2C19 activ: 0.3; CYP2C19 inhib: 75*; sEH inhibitor: -3; CYP2C9 inhib: -15; CYP2C9 act: 1.2; sEH act: 2

How did O=C(Nc1ccc(CN2CCOCC2)cc1)c1ccc(-c2cccc(Cl)c2)o1 do in these assays?
CYP2C19 activ: 0.6; CYP2C19 inhib: 42; sEH inhibitor: 53; CYP2C9 inhib: 15; CYP2C9 act: 0.9; sEH act: -53

What do the screens show for `COc1cccc2cc(C(=O)N3CCN(C/C=C/c4ccccc4)CC3)c(=O)oc12`?
CYP2C19 activ: 0.6; CYP2C19 inhib: 35; sEH inhibitor: -4; CYP2C9 inhib: -187; CYP2C9 act: 2.9*; sEH act: 2

What do the screens show for `Cc1cccc(N(C(=O)CCC(=O)Nc2cccnc2)C(C(=O)NC2CCCC2)c2ccncc2)c1` (stereo not drawn)?
sEH inhibitor: 0; sEH act: 3

What do the screens show for `COCCOC(=O)C1=C(C)NC(=O)NC1c1ccc(OC(=O)c2ccco2)c(OC)c1` (stereo not drawn)?
CYP2C19 activ: 0.6; CYP2C19 inhib: 35; sEH inhibitor: -9; CYP2C9 inhib: 6; CYP2C9 act: 0.9; sEH act: 11

Results for Cc1c(O)c(CN2CCCC2)cc2c3c(c(=O)oc12)CCC3 ?
CYP2C19 activ: 0.6; CYP2C19 inhib: 36; sEH inhibitor: -8; CYP2C9 inhib: 52*; CYP2C9 act: 0.5; sEH act: 7

What do the screens show for `C=CCN(c1ccc(C(=O)NCCc2ccccc2)cc1)S(C)(=O)=O`?
CYP2C19 activ: 0.9; CYP2C19 inhib: 10; sEH inhibitor: -1; CYP2C9 inhib: -10; CYP2C9 act: 1.1; sEH act: 4

Results for C=CCNC(=O)C12CC3(C)CC(C)(CC(C)(C3)C1)C2 ?
CYP2C19 activ: 0.5; CYP2C19 inhib: 54*; sEH inhibitor: -1; CYP2C9 inhib: 10; CYP2C9 act: 0.9; sEH act: 0

Results for COc1ccc(S(=O)(=O)N(CCc2ccccc2)CC(=O)NC(C)C)cc1 ?
CYP2C19 activ: 0.4; CYP2C19 inhib: 56*; sEH inhibitor: 8; CYP2C9 inhib: 58*; CYP2C9 act: 0.4; sEH act: -7

What do the screens show for `O=C(CCCc1ccccc1)N1CCc2ccccc21`?
CYP2C19 activ: 0.2; CYP2C19 inhib: 78*; sEH inhibitor: -3; CYP2C9 inhib: 59*; CYP2C9 act: 0.4; sEH act: 4

Results for CCOc1ccc(CCNC(=O)C2CCCN(c3nn4c(=O)cc(C)nc4s3)C2)cc1 (stereo not drawn) ?
CYP2C19 activ: 0.8; CYP2C19 inhib: 22; CYP2C9 inhib: 63*; CYP2C9 act: 0.4

How did O=C(CC1C(=O)N(c2ccc(F)cc2)C(=O)N1Cc1ccccn1)Nc1ccccc1 (stereo not drawn) do in these assays?
CYP2C19 activ: 0.4; CYP2C19 inhib: 56*; sEH inhibitor: -5; CYP2C9 inhib: 19; CYP2C9 act: 0.8; sEH act: 5

What do the screens show for `OCCN1CCN(c2nc(-c3ccccc3)nc3c2oc2ccccc23)CC1`?
CYP2C19 activ: 0.1; CYP2C19 inhib: 86*; sEH inhibitor: 2; CYP2C9 inhib: 65*; CYP2C9 act: 0.3; sEH act: 0

How did c1ccc(-n2nnnc2SCc2cccc3nsnc23)cc1 do in these assays?
CYP2C19 activ: 1; CYP2C19 inhib: -2; sEH inhibitor: 4; CYP2C9 inhib: 38; CYP2C9 act: 0.6; sEH act: -5

Results for N#Cc1ccc(-c2ccccc2)nc1SCC(=O)c1cccc(Cl)c1 ?
CYP2C19 activ: 0.7; CYP2C19 inhib: 31; sEH inhibitor: 5; CYP2C9 inhib: 63*; CYP2C9 act: 0.4; sEH act: -2

What do the screens show for `CCn1c(-c2ccc3ncccc3c2)n[nH]c1=S`?
CYP2C19 activ: 0.7; CYP2C19 inhib: 26; sEH inhibitor: -11; CYP2C9 inhib: 3; CYP2C9 act: 1; sEH act: 10

What do the screens show for `CC(=O)Cc1nsc(NC(=O)C2Cc3ccccc3C(=O)O2)n1` (stereo not drawn)?
CYP2C19 activ: 1; CYP2C19 inhib: -3; sEH inhibitor: -3; CYP2C9 inhib: -5; CYP2C9 act: 1.1; sEH act: 2

How did COc1ccc(-c2noc(CSc3nc(N)c(-c4ccccc4)c(=O)[nH]3)n2)cc1 do in these assays?
CYP2C19 activ: 0.2; CYP2C19 inhib: 76*; CYP2C9 inhib: 70*; CYP2C9 act: 0.3

Results for COc1ccc(-c2noc(CN3CCN(c4ccccc4)CC3)n2)cc1 ?
CYP2C19 activ: 0.8; CYP2C19 inhib: 21; CYP2C9 inhib: 23; CYP2C9 act: 0.8

Results for N#CCC(CNc1ncc(C(F)(F)F)cc1Cl)OC(=O)c1ccc(Cl)cc1 (stereo not drawn) ?
CYP2C19 activ: 0.2; CYP2C19 inhib: 84*; sEH inhibitor: -2; CYP2C9 inhib: -9; CYP2C9 act: 1.1; sEH act: 2

Source: PubChem (several laboratories)
